The list is not random: actives were taken first. Their share in the collection is about 4.2%.
CHOP inhibitor = inhibitors of CHOP promoter induction, primary screen, cell-based, unfolded protein response, luciferase reporter | 220,000 tested, 3.8% active | CHO-K1 CHOP-promoter luciferase, tunicamycin-induced, 15-18 h | inhibition, % at 10 µM | AID 2732, 2010;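 active means compounds that reduced the stress-induced luciferase reporter signal by more than about 70% of percent inhibition, limit read from the data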
S1P4 agonist = S1P4 receptor agonists, primary screen, cell-based. Sphingosine 1-phosphate receptor 4 (Homo sapiens), O95977. S1P4-expressing cell line, agonist reporter assay. activation, % at 4.98 µM. 220,000 tested, 0.35% active; in the data active means activation above about 11%
Target sequence (O95977 whole entry, looked up): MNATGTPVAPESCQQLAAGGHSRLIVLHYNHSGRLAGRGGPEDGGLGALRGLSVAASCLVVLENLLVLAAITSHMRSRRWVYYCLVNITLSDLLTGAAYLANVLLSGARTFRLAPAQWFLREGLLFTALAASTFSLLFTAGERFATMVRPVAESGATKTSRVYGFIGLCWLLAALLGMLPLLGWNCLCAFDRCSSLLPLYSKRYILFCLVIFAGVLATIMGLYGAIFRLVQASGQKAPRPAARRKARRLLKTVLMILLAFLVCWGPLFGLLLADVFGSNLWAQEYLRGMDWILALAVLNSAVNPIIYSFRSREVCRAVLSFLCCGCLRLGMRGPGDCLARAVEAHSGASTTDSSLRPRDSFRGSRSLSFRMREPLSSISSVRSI
S1P4 antagonist = S1P4 receptor antagonists, primary screen, cell-based; S1P4-expressing cells, antagonist mode, reporter read-out; inhibition, % at 4.98 µM; 220,000 tested, 0.26% active; in the data active means inhibition above about 29%
Hsp70 act = Hsp70 transcriptional activators, primary screen, cell-based, HeLa, Hsp70 promoter luciferase, luminescence, 10 µM; HeLa Hsp70 promoter luciferase reporter; scaled: vehicle 0, proteasome-inhibitor control 100%; activation, % at 10 µM; 200,000 tested, 0.04% active;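 active means activation above the mean across all tested compounds plus 3 SD, cutoff set per campaign, cut at about 5.5% in these data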
Hits are given with their value; – = inactive; · = not tested or not shown.

SMILES | CHOP inhibitor | S1P4 agonist | S1P4 antagonist | Hsp70 act
COCc1[nH]nc2c1C(c1ccsc1)C(C#N)=C(N)O2 (stereo unspecified) | – | – | – | –
Cc1cc(NCCNC2=CC(=O)CCC2)nc2ccccc12 | – | – | – | –
Cc1sc(NC(=O)Cn2[nH]c(=O)c3ccccc3c2=O)nc1-c1ccccc1 | 88.3 | – | – | –
Cc1cc(C)nc(N2CCC(C(=O)Nc3ccc4c(c3)CCC4)CC2)n1 | 82 | – | – | –
Cc1cccc2cc(C(c3nnnn3Cc3ccccc3)N3CCCc4ccccc43)c(=O)[nH]c12 (stereo unspecified) | 76.8 | – | – | –
CC(=C/c1ccccc1)/C=N/NC(=O)c1ccccn1 | – | – | – | ·
Cc1ccccc1S(=O)(=O)c1c(C)cc(C)n(CC(C)C)c1=O | 85.5 | – | – | –
CC(C)Oc1cccc(C(=O)Nc2ccccc2N2CCOCC2)c1 | 74 | – | – | –
COc1cc(C(=O)Oc2cccc(Nc3ncnc4ccccc34)c2)cc(OC)c1OC | 91.8 | – | – | –
CCC(=O)c1ccc(O)c(CC=C(C)C)c1 | – | – | – | –
COc1ccc(Cc2nnc(NC(=O)CSc3ccc(Cl)cc3)s2)cc1OC | – | – | – | –
COc1cc(NC(=O)c2cc(C3CC3)on2)c(OC)cc1Cl | 84 | – | – | –
CCOC(=O)C1=C(CN2CCC(C)CC2)NC(=O)NC1c1ccc(Cl)cc1 (stereo unspecified) | 87 | – | – | –
COc1ccc(CN(C)CC(=O)Nc2ccc(Cl)cc2F)c(OC)c1 | – | – | – | ·
O=C(COc1cccnc1[N+](=O)[O-])NCCc1ccc(Cl)cc1Cl | – | – | – | –
O=C(O)CN(c1cccc(C(F)(F)F)c1)S(=O)(=O)c1ccccc1 | – | – | – | –
Cc1ccc(-c2noc(CSc3nnc(Cc4ccccc4)n3-c3ccc(Cl)cc3)n2)cc1 | 80.8 | – | – | –
CCOC(=O)c1cnc(-n2nc(C)cc2C)nc1NNc1ncc(-c2ccccc2)cn1 | – | – | – | ·
CC(C)(C)c1cc(NC(=O)CCSc2nnc3ccccn23)cc(C(C)(C)C)c1 | 88 | – | – | –
O=C(O)C1CCN(Cc2cnn(-c3ccccc3)c2-n2cccc2)CC1 | – | – | – | –
CN(Cc1ccccc1)C(=O)CN1C(=O)C2C3C=CC(C3)C2C1=O (stereo unspecified) | – | – | – | –
COc1ccc(C(=O)NCc2nnc(SCC(=O)NO)n2Cc2ccccc2)cc1 | – | – | – | –
Oc1ccc(CNc2ccccc2)c2cccnc12 | – | – | – | –
O=C(N/N=C/C=C/c1ccccc1[N+](=O)[O-])c1ccncc1 | – | – | – | ·
CCCCOC(=O)C1=C(C)Nc2nnnn2C1c1ccccc1Cl (stereo unspecified) | 83 | – | – | –
SMILES | CHOP inhibitor | S1P4 agonist | S1P4 antagonist | Hsp70 act
O=C(CCCN1C(=O)/C(=C/c2ccccc2Cl)SC1=S)NNC(=O)c1ccccc1Cl | 95 | – | – | –
CCCCN(C(=O)c1ccco1)c1nnc(-c2cc(OC)c(OC)c(OC)c2)s1 | 73 | – | – | –
O=C(NNC(=O)c1cc2cc3ccccc3nc2s1)c1ccc(F)cc1 | 88.7 | – | – | –
O=C(Nc1ccc(Cl)cc1Cl)NC1CCN(S(=O)(=O)c2ccc(F)cc2)CC1 | 81.1 | – | – | ·
CCN(CC)C(=O)c1ccc(/C=C/c2c[nH]c3ccccc23)[n+](C)c1 | – | – | – | –
CCc1cccc(CC)c1NC(=O)/C(C#N)=C/c1ccccc1C(F)(F)F | 84 | – | – | –
Cc1ccc2oc(-c3ccc(C)c(NC(=O)Cc4cccs4)c3)nc2c1 | – | – | – | –
CCOc1ccc(NC(=O)CN2C(=O)COc3ccc(Cl)cc32)cc1 | 76.0 | – | – | –
CCOC(=O)/C(C#N)=C/c1c(Oc2cccc(C)c2)nc2ccccn2c1=O | – | – | – | ·
Cc1ccc(-c2noc(-c3ccccc3C(=O)NCc3ccco3)n2)cc1 | – | – | – | ·
O=C(Cn1nnc(-c2ccc(CN3CCOCC3)cc2)n1)N1CCCc2ccccc21 | – | – | – | –
CSc1nnc2n(-c3ccc(C)cc3)c(=O)c3c4c(sc3n12)COC(C(C)C)C4 (stereo unspecified) | 80.9 | – | – | –
COc1nnc(-c2ccc(N3CCOCC3)c(NC(=O)c3ccccc3)c2)c2ccccc12 | 86 | – | – | –
CC(C(=O)NC1CC1)c1ncc(C(F)(F)F)cc1Cl (stereo unspecified) | – | – | – | –
Cn1c(NCc2ccccc2O)nc2ccccc21 | – | – | – | –
Cc1ccc(C)c(NC(=S)N2CCC(c3nc4ccccc4s3)CC2)c1 | – | – | – | –

Bioassay records from PubChem BioAssay.
